# Among all 360,000 compounds or so, about 25,000 (6.9%) were called active. Inconclusive results (about 9%) are left out. The call rests on the fitted dose curve; in most records, active means well fitted inhibition curve with a large enough effect; inconclusive means small, poorly fitted or top-dose-only effect; inactive means flat fitted curve, though single readings scatter. Shown is part of a subset that was picked to be rich in actives.
# Biological target: Luciferin 4-monooxygenase (Photinus pyralis) (UniProt P08659)
# Assay: qHTS profiling assay for firefly luciferase inhibitor/activator using purifed enzyme and Km concentrations of substrates (counterscreen for miR-21 project); further: nearly all actives have a fitted effect of over 55% in size;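 on activity change, negative = inhibition: plate controls were vehicle for no effect and reference inhibitor for full effect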
# Conditions: purified FLuc, luminescence inhibition; series mostly up to 57.5 µM; activity change, negative = inhibition: at the top concentration
# How it was run: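 Purified P. pyralis luciferase (10nM final) with 10uM D-luciferin and 10uM ATP (Km levels) in 50mM Tris acetate pH 7.5, 10mM Mg acetate, 0.01% Tween-20, 0.05% BSA; qHTS 6-point titration, ~60 µM downward; luminescence read.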
# Potency means the concentration at half of the fitted maximal effect.
# Chain of Luciferin 4-monooxygenase (Photinus pyralis) (P08659 whole entry, looked up): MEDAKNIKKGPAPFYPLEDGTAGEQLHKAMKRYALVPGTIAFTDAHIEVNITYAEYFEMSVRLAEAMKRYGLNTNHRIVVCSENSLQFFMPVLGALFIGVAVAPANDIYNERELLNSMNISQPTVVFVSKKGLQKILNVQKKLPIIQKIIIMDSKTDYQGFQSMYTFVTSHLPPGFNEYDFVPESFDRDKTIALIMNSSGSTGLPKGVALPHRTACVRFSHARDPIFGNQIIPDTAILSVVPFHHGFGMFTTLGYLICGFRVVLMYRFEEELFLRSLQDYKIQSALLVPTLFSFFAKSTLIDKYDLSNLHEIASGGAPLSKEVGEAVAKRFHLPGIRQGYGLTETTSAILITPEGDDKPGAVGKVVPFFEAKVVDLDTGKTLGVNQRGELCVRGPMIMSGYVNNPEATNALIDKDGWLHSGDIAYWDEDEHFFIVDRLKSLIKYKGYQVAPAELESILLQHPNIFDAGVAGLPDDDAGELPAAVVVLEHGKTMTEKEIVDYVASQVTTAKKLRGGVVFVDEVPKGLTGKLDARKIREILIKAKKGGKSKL
SMILES,"activity change, negative = inhibition",Potency
CCn1c(CNC(=O)C23CC4CC(CC(C4)C2)C3)nnc1SCC(=O)Nc1ccc(OC)cc1,2.85% (inactive),
COc1cc(OC)cc(C(=O)OCC(=O)Nc2ccc(F)cc2F)c1,-1.29% (inactive),
CCc1nc2ccc(C(=O)N3CCN(c4cc(Cl)ccc4C)CC3)cc2nc1CC,-1.21% (inactive),
Cc1nn2c(=O)cc(COC(=O)CNC(=O)c3ccc(F)cc3)nc2s1,2.08% (inactive),
CCOCCOC(=O)C1=C(C)NC(=O)NC1c1ccc2c(c1)OCO2 (configuration not stated),-0.485% (inactive),
CN1C(=O)/C(=C\c2cc(Br)cs2)c2ccccc21,,4.26 µM (active)
Cc1ccccc1-c1cc(C(=O)NCC2CC2)n(CC2CC(c3cccnc3)=NO2)n1 (configuration not stated),-1.55% (inactive),
COc1ccccc1-c1cnn2c(N3CCOCC3)cc(C)nc12,,6.01 µM (active)
O=C(Nc1nsc(-c2ccccc2)n1)c1ccncc1,,19 µM (active)
COc1cc(OC)cc(-c2c(-c3cccs3)c3cc(-c4ccc(OC)nc4)ccc3n2C)c1,-1.73% (inactive),
COc1ccc(C(=O)NNS(=O)(=O)c2ccc(C)cc2)cc1,5.49% (inactive),
O=C(c1cnn(-c2ccc(Cl)cc2)c1)c1ccccc1O,,2.13 µM (active)
CC(Sc1ncnc2c1cnn2-c1ccccc1)C(=O)Nc1ccc(N2CCOCC2)cc1 (configuration not stated),-13.5% (inactive),
CCC(=O)NC(=Nc1nc2ccccc2s1)NC(=O)CC,,3.79 µM (active)
COc1cc(C(=O)Nc2ccc(OCc3cc(=O)n4cc(C)sc4n3)cc2)cc(OC)c1OC,-2.09% (inactive),
COC(=O)c1ccc(NCC(=O)c2ccccc2)cc1,,1.51 µM (active)

SMILES,"activity change, negative = inhibition",Potency
COc1cccc(/C(C)=N/Nc2ncc(Cl)cc2Cl)c1,,19 µM (active)
COc1ccc(CCN2C(=O)c3oc4cc(C)cc(C)c4c(=O)c3C2c2ccccc2F)cc1OC (configuration not stated),-13.9% (inactive),
COc1cccc(CNCc2c(C(=O)O)n(Cc3ccc(C)cc3)c3cc(C)ccc23)c1OC,-2.43% (inactive),
CC(NC(=O)c1cc(Sc2ccc(F)cc2F)nc2ccccc12)c1ccccc1 (configuration not stated),4.18% (inactive),
Cn1cccc1C(=O)N1CCc2ccccc2C1,-6.68% (inactive),
COc1cccc(OC)c1C(=O)Nc1nnc(C(C)C)s1,-4.11% (inactive),
O=C1/C(=C\c2cccnc2)CN(Cc2ccccc2)C/C1=C\c1cccnc1,0.472% (inactive),
Cc1ccc(S(=O)(=O)N2CCC(C(=O)OCC(=O)N3CC(=O)Nc4ccccc43)CC2)cc1,0.335% (inactive),
O=C(Nc1ccc2oc(-c3ccc4ccccc4c3)nc2c1)c1cccs1,,5.36 µM (active)
c1ccc(-n2ncc3c(N4CCCC4)ncnc32)cc1,,4.26 µM (active)
O=C(O)/C=C/C(=O)NNc1ccc([N+](=O)[O-])cc1,-2.77% (inactive),
CCc1nnc(NC(=O)CCCSc2nc3ccccc3[nH]2)s1,-6.22% (inactive),
CC(=O)C[C@@H](O)CC(=O)[C@H]1OC(=O)CCCCCCc2ccccc21,0.211% (inactive),
Cc1ccc(COc2ccc(/C=N/NC(=O)CN3CCCCC3)cc2)cc1,-13.2% (inactive),
O=C(Nc1cccnc1Oc1ncnc2cc(Cl)ccc12)c1ccc(F)cc1,-2.02% (inactive),
CCOc1ccc(NC(=O)c2cc(S(=O)(=O)N3CCCC3)c[nH]2)cc1,-4.94% (inactive),
